AmpC inh detg = inhibitors of E. coli AmpC beta-lactamase with detergent; P00811; AmpC hydrolysis of nitrocefin, absorbance 480 nm, 0.01% Triton; Potency, µM (series often up to 114 µM), without a hit: at the top dose activity change, negative = inhibition, hits mostly inhibitors; hit rate 0.041% among 370,000; AID 485294;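 note: 0% = no-compound wells and -100% = no-enzyme wells; nearly all actives have a fitted effect of over 25% in size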
Target sequence (P00811 whole entry, looked up): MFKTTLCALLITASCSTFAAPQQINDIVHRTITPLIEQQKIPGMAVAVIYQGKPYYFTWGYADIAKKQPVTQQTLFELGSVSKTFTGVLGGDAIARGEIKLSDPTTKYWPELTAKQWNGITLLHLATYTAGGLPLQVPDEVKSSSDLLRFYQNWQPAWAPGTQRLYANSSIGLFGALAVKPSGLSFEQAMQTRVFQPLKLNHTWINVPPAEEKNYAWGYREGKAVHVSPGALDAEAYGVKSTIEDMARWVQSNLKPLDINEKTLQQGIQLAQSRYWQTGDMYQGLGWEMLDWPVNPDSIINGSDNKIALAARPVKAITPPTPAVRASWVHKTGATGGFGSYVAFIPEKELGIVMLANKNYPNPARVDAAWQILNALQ
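20 mM phosphate pH 7.0 + 0.01% (detergent screen) or 0.0001% Triton X-100; 5.3 nM AmpC reagent; cpd preinc 15 min RT; nitrocefin (800 uM stock) to start; A480 q20 s × 4 min; Activity was normalised to no-enzyme and no-compound control wells.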
FBPA Giardia inh = blocks Giardia fructose-bisphosphate aldolase activity | A8B2U2 | AID 2451 | Potency, µM (top dose mostly 59.6 µM), without a hit: at the top dose activity, negative = inhibition, actives largely listed as inhibitors | purified Giardia FBPA | hit rate 0.71% among 290,000; note: nearly all actives have a fitted effect of over 55% in size
Target sequence (A8B2U2 whole entry, looked up): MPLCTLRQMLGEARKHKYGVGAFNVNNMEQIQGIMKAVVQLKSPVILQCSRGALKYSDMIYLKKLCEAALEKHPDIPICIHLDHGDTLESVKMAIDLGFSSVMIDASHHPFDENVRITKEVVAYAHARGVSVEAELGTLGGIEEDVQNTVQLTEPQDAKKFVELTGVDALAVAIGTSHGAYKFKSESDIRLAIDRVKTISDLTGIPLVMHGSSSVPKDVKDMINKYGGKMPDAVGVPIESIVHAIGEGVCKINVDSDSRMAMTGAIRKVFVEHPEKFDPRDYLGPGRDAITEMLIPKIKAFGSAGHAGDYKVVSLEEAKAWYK
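Giardia FBPA (40 nM reagent) was preincubated 10 min at RT with compound (up to 57.5 uM final), then substrate plus GAPDH/TPI/NAD/arsenate coupling system with diaphorase/resazurin was added; resorufin fluorescence (525/598 nm) was read after 20 min.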
AmpC inh no detg = AmpC beta-lactamase inhibition without detergent; P00811; AmpC nitrocefin hydrolysis, absorbance 480 nm, 0.0001% Triton; Potency, µM (doses to about 57.1 µM), for the others: at the top dose activity change, negative = inhibition, most hits filed as inhibitors; hit rate 0.52% among 330,000;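 note: plate controls were no compound for no effect and no enzyme for full effect; nearly all actives have a fitted effect of over 20% in size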
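20 mM phosphate pH 7.0 + 0.01% (detergent screen) or 0.0001% Triton X-100; 5.3 nM AmpC reagent; cpd preinc 15 min RT; nitrocefin (800 uM stock) to start; A480 q20 s × 4 min; Activity was normalised to no-enzyme and no-compound control wells.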
Sm TGR inh = S. mansoni TGR enzyme inhibition. Q962Y6. purified TGR, DTNB reduction, TNB absorbance 405 nm. Potency, µM (top dose mostly 114 µM), inactives show at the top dose activity change, negative = inhibition, hits mostly inhibitors. hit rate 3% among 360,000. AID 485364; note: nearly all actives have a fitted effect of over 60% in size
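Kinetic colorimetric format: TGR-catalysed, NADPH-driven DTNB reduction monitored via TNB absorbance. Enzyme dispensed at 20 nM; compound exposure 15 min at room temperature before reaction start.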
* hit, by the source's call; ? = inconclusive; · = no result given; ! = a repeat was not active; [ ] = another dose, or the depositor's remark. Most compounds without a hit are left out; they make up all but 3.6% or so of the library. Calls come from the whole dose curve; as a rule, active = well fitted curve in the direction sought with a large enough effect; inconclusive = small, poorly fitted or top-dose-only effect, or another doubt; inactive = no such curve, though single readings can be large; an effect the other way counts as inactive or inconclusive. Unless noted, % is set by controls: 0 for no effect and ±100 for the full control effect; potency is the fitted concentration of half-maximal effect.

SMILES	AmpC inh detg	FBPA Giardia inh	AmpC inh no detg	Sm TGR inh
Cn1c(C(=O)NCc2ccccc2Cl)cc2sc(Cl)cc21	18.1%	·	·	6.6%
OCCCn1c(-c2ccccc2)nc(=S)c2c1CCCC2	-5.8%	?	-13.8%	?
O=C(NC(=S)Nc1ccc(N2CCOCC2)cc1)c1cccc([N+](=O)[O-])c1	-6.6%	0.9%	-13.8%	39.8µM*
CCOc1ccccc1NC(=O)C1C2C=CC(O2)C1C(=O)O (stereo unspecified)	?	-13.9%	-28.8%	20µM*
Cc1ccc(-n2nnnc2CSc2nnc(-c3ccc(O)cc3)o2)cc1	-16.2%	-3.5%	-32.2%	-14.3%
Cc1ccc(CNS(=O)(=O)c2cc(F)ccc2CN2C(=O)c3cccnc3C2=O)o1	-0.1%	2.7%	-2.8%	25.1µM*
COc1ccc(/C=C/C(=O)c2cc(Cl)cc(Cl)c2O)c(OC)c1	4.9%	-2.5%	-34.8%	-27.6%
CCN1C(=O)[C@@H]2[C@@H](c3ccc(-c4ccc(F)cc4)c(OC)c3)N3CCCC[C@@]3(C(=O)OC)[C@@H]2C1=O	-2.0%	·	67.4%	28.2µM*
O=C(c1ccc(CS(=O)c2ccccc2Cl)o1)N1CCOCC1 (stereo unspecified)	0.1%	·	-12.4%	31.6µM*
COC(=O)[C@@]1(Cc2ccc(OC)cc2)[C@@H]2C(=CC(=O)[C@H]2CC(=O)C(=O)N(C)C)CN1C(=O)c1ccccc1	-5.1%	-7.4%	213.1%	?
Cc1cc(NC(=O)Cc2ccccc2)nc2c1c(=O)oc1ccccc12	?	2.2%	6.31µM*	4.1%
COc1cc(OC)cc(C(=O)Nc2ccc(S(=O)(=O)N3CCCCC3c3cccnc3)cc2)c1 (stereo unspecified)	-2.5%	·	·	7.7%
CCOc1cccc(C=Nc2cc(C)cc(C)c2O)c1O	?	?	-46.1%	3.98µM*
O=c1c(Cl)c(Cl)cnn1Cc1nnc(-c2ccccc2Br)o1	?	-5.1%	-39.7%	6.31µM*
CCOC(=O)c1sc(=NC(=O)c2ccc(C)cc2)n(C)c1C	?	0.9%	-11.1%	11.6%
Cc1ccc2c(CN3CCN(C(=O)c4ccco4)CC3)cc(=O)oc2c1C	2.3%	-4.9%	32.5%	44.7µM*
COc1ccc(-c2cc(C(=O)c3c(N)n(C)c(=O)n(C)c3=O)c3ccccc3n2)cc1OC	0.7%	-5.0%	68.3%	11.7%
CC[C@]12c3[nH]c4cc(CCC(=O)N(C)C)ccc4c3CCN1C(=O)[C@@H](CC(=O)NCCc1ccccn1)C[C@@H]2C(=O)N1CCN(C(=O)C2CC2)CC1	·	·	143.5%	·
COc1ccc(N(CC(=O)NCCSCc2ccco2)S(=O)(=O)c2ccccc2)cc1Cl	4.4%	8.7%	-18.0%	17.8µM*
Cc1nnc(SCc2cc(=O)n3cccc(C)c3n2)s1	4.3%	·	·	-1.0%
C=C[C@H](N)CCC(=O)O	·	8.7%	·	·
O=C(NC1CCCCC1)c1ccc(Cn2cc(Br)cn2)o1	4.1%	2.3%	6.5%	44.7µM*
COc1ccc(S(=O)(=O)NCC(c2ccco2)S(=O)(=O)c2ccc(C)cc2)cc1F (stereo unspecified)	2.7%	·	·	0.398µM*
CCC(C)c1ccccc1N1CC(C(=O)NCCc2ccc(OC)c(OC)c2)CC1=O (stereo unspecified)	?	·	92.7%	-1.9%
CC(C)Oc1ccc(C(=O)Nc2cccc(S(=O)(=O)N3CCCC3)c2)cc1	·	·	-18.9%	·
SMILES	AmpC inh detg	FBPA Giardia inh	AmpC inh no detg	Sm TGR inh
Nc1c(N(Cc2ccco2)C(=O)c2ccc(Br)cc2)c(=O)[nH]c(=O)n1Cc1ccccc1	-1.4%	·	-27.7%	35.5µM*
CCOc1ccccc1N(C)S(=O)(=O)c1ccc2c(c1)N(C(C)=O)CCO2	-0.8%	·	47.4%	6.7%
CCOC(=O)c1ccccc1Nc1cn(C(C)=O)c2ccccc12	0.5%	1.8%	-7.8%	47.2%
COc1ccc(CNC(=O)Cc2coc3ccc(C)cc23)cc1	-2.2%	·	·	-0.6%
N#CC1=C(N)SC(N)=C(C#N)C1c1ccoc1	?	?	-23.3%	5.01µM*
FCCCOc1ccc(-c2nccc(-c3ccc(Cl)cc3)n2)cc1	4.8%	-0.8%	0.112µM*	3.3%
Cc1cc(C)n(-c2nc3ccccc3c(=O)n2OCc2ccc(F)cc2)n1	31.6µM*	-14.3%	45.3%	-9.0%
Cc1ccc(CCN2CC(C(=O)NCc3ccco3)CC2=O)cc1 (stereo unspecified)	-3.6%	0.2%	32.6%	44.7µM*
O=C(CCSc1ccc(Cl)cc1)c1ccco1	0.9%	-3.3%	-14.4%	1µM*
Cc1ccc(CSc2nc3ccc(NC(=O)C(C)C)cc3s2)cc1	5.4%	·	·	1.3%
CCOC(Cn1c(SCc2cc(C(C)=O)ccc2OC)nc2ccccc2c1=O)OCC	-0.5%	4.8%	-9.8%	-9.9%
CN(Cc1cccnc1)C(=O)c1ccc(Cl)c(NS(=O)(=O)c2ccc(F)cc2)c1	0.4%	·	-31.5%	4.2%
CCOC(=O)CCC(=O)NCc1ccc2[nH]c(C)cc2c1	?	-23.0%	-20.9%	50.1µM*
COc1ccc2[nH]c(=O)c(CN(C3CCCCC3)C(c3nnnn3Cc3ccco3)C(C)C)cc2c1 (stereo unspecified)	-7.5%	-16.6%	-32.7%	12.6µM*
CC(Cl)C(=O)N1c2ccccc2CCc2ccccc21 (stereo unspecified)	?	-1.7%	-0.4%	-5.7%
Fc1ccc2[nH]c(-c3cccs3)cc2c1	-6.8%	·	·	-9.8%
CC1(N2CCCCC2)CC2(O)C(=[N+]1[O-])CCC/C2=N\O (stereo unspecified)	-12.3%	-25.4%	-21.2%	50.1µM*
COc1ccccc1C1CC(=O)Oc2cc(C)c(Cl)cc21 (stereo unspecified)	·	-6.6%[89.2 µM]	-27.4%	·
CNC(=S)N1CCn2cccc2C1c1ccc(F)cc1 (stereo unspecified)	-1.5%	?	16.4%	35.5µM*
COC(=O)C/C=C\[C@@H](C)[C@@H](/C=N\OC[C@@H](C)[C@H](OCc1ccccc1)C(C)C)NS(=O)(=O)c1ccc(C)cc1	·	0.2%[12.9 µM]	·	·
Cc1ccc(/C=C/C(=O)OCC(=O)NCc2ccccc2)o1	-16.4%	·	-24.6%	?
Cc1ccc2ccc(C(Nc3cccc(C(F)(F)F)c3)c3cccnc3)c(O)c2n1 (stereo unspecified)	-5.2%	-1.3%	2.3%	2.24µM*
CC(=O)Nc1ccc(NC(=O)/C=C/c2ccc3c(c2)OCO3)cc1	-4.8%	-2.7%	-17.4%	-19.5%
Cc1ccccc1S(=O)(=O)NC1OC(=O)C(Cl)=C1Cl (stereo unspecified)	-0.4%	-0.2%	-33.5%	3.16µM*
COc1ccc(C(=O)CCN2CCN(c3ccccc3OC)CC2)cc1	?	?	9.0%	0.562µM*
COc1ccc(N(CC(=O)NCc2ccco2)S(C)(=O)=O)cc1OC	-13.9%	2.3%	-7.9%	-9.0%
N#CCC(=O)Nc1ccc(C(=O)NCc2cccc(Cl)c2)cc1	-10.6%	0.7%	17.8µM*	3.1%
COc1cccc(CN2CCN(Cc3[nH]c4ccccc4c3C)CC2CCO)c1 (stereo unspecified)	1.3%	-3.3%	202.7%	-4.9%[57.1 µM]
OCCC#Cc1ccc(CN2CCN(C3CCCCC3)C(CCO)C2)cc1 (stereo unspecified)	-5.2%	0.7%	-8.9%	-4.3%
